From PubChem BioAssay (NCATS) come the findings set out here.

Assay [1] in a line: Quantitative highthroughput screen to assess conditional lethalithy of NOMO1 cells grown in RPMI1640 with untreated serum (RPMI+s) (AID 1963876). Further: nearly all actives have a fitted effect of over 35% in size. Further: potency means the concentration at half of the fitted maximal effect.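 On viability: 100% = DMSO wells and 0% = empty wells without cells.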 The essentials: (§1)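 Each medium arm—HPLM with 10% dialyzed FBS, or RPMI1640 with 5 mM glucose and 10% untreated or dialyzed FBS—was screened against an 11-point, 3-fold compound titration for 48 h at 37 °C, with CellTiter-Glo luminescence as endpoint.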

Assay [2] can be described thus: Quantitative highthroughput screen to assess conditional lethalithy of NOMO1 cells grown in RPMI1640 with dialyzed fetal bovine serum (RPMI+ds) (AID 1963877). Further: nearly all actives have a fitted effect of over 30% in size. Further: potency means the concentration at half of the fitted maximal effect.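 On viability: series mostly up to about 46 µM; 100% = DMSO control wells and 0% = empty wells.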 The procedure, abridged:
as §1

Assay [3] can be described thus: Quantitative highthroughput screen to assess conditional lethalithy of NOMO1 cells grown in Human Plasma-Like Medium with dialyzed fetal bovine serum (HPLM+ds) (AID 1963878). Further: nearly all actives have a fitted effect of over 35% in size. Further: potency means the concentration at half of the fitted maximal effect.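 On viability: 100% = DMSO wells and 0% = empty wells on each plate.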 The essentials: as §1
The nature of assay [4]: Quantitative highthroughput screen to assess conditional lethalithy of P12 Ichikawa cells grown in Human Plasma-Like Medium with dialyzed fetal bovine serum (HPLM+ds) (AID 1963879). Further: nearly all actives have a fitted effect of over 35% in size. Further: potency means the concentration at half of the fitted maximal effect. On viability: series mostly up to about 46 µM. The conditions noted are these: Potency: viability. The procedure, abridged: as §1
Assay [5] can be described thus: Quantitative highthroughput screen to assess conditional lethalithy of P12 Ichikawa cells grown in RPMI1640 with dialyzed fetal bovine serum (RPMI+ds) (AID 1963880). Further: nearly all actives have a fitted effect of over 35% in size. Further: potency means the concentration at half of the fitted maximal effect.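 On viability: 100% = DMSO wells and 0% = empty wells on each plate.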 As to conditions: Potency: P12-Ichikawa viability. The procedure, abridged:
as §1

Assay [6] can be described thus: Quantitative highthroughput screen to assess conditional lethalithy of P12 Ichikawa cells grown in RPMI1640 with untreated serum (RPMI+s) (AID 1963881). The conditions noted are these: Potency: viability. The procedure, abridged:
as §1

A short description of assay [7]: Quantitative highthroughput screen to assess conditional lethalithy of SEM cells grown in Human Plasma-Like Medium with dialyzed fetal bovine serum (HPLM+ds) (AID 1963882). Further: nearly all actives have a fitted effect of over 35% in size. Further: potency means the concentration at half of the fitted maximal effect. On viability: series mostly up to about 46 µM. The procedure, abridged:
as §1

Assay [8] is described as follows: Quantitative highthroughput screen to assess conditional lethalithy of SEM cells grown in RPMI1640 with unreated serum (RPMI+s) (AID 1963883). Further: nearly all actives have a fitted effect of over 35% in size. Further: potency means the concentration at half of the fitted maximal effect.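 On viability: 100% = DMSO wells and 0% = empty wells without cells.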 The essentials: as §1
Assay [9] in a line: Quantitative highthroughput screen to assess conditional lethalithy of SEM cells grown in RPMI1640 with dialyzed fetal bovine serum (RPMI+ds) (AID 1963884). Further: nearly all actives have a fitted effect of over 35% in size. Further: potency means the concentration at half of the fitted maximal effect.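 On viability: series mostly up to about 46 µM; 100% = DMSO control wells and 0% = empty wells without cells.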 The essentials: as §1
Assay [10] can be described thus: Cellular viability qHTS for adrenocortical cancer (ACC) cell line SW-13 (AID 1963989).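 Further: cells grown in serum-free medium with ITS supplement; on the % scale 0 is the no-effect control and ±100 the full control effect; nearly all actives have a fitted effect of over 65% in size.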 As to conditions: SW-13 ACC cells viability, CellTiter-Glo, 48 h; activity (max response): active compounds read low. The procedure, abridged: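 Luminescent ATP read-out (CellTiter-Glo, 20 min at room temperature) measured metabolically competent SW-13 cells after 48 h compound treatment. Final concentrations spanned up to 46 uM; bortezomib served as positive control.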
(Quantitative high-throughput screening tests each substance at several concentrations.)

Assay [11] is described as follows: Cellular viability qHTS for adrenocortical cancer (ACC) cell line NCI-H295R (AID 1963990). Further: nearly all actives have a fitted effect of over 60% in size. Further: potency means the concentration at half of the fitted maximal effect. The procedure, abridged: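 IC50 and maximal efficacy derive from four-parameter logistic modelling of titration curves, with reads scaled between DMSO-only wells (0%) and doxorubicin hydrochloride (100% inhibition). Compounds spanned up to 46 uM over 48 h.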

Results filed as inconclusive are left out. A number with no mark means an inactive call. Active and inactive are the calls of the source. The call rests on the fitted dose curve; in most records, active means well fitted curve in the direction sought with a large enough effect; inconclusive means small, poorly fitted or top-dose-only effect, or another doubt; inactive means no such curve, though single readings can be large; an effect the other way counts as inactive or inconclusive.

For the molecule `Cc1c(Cn2c(C)nc3c(C(=O)O)cc(N4CCOCC4)cc32)cccc1C(F)(F)F`, the Potency entry in assay [1], in [2], in assay [4], in assay [5], in assay [6] and in [7] was “inactive” throughout. Besides, the Potency entry in assay [8], in assay [9] and in assay [11] was “inactive” each time. In addition, in assay [3], the Potency is 26400 nM (active). Also, the activity (max response) in assay [10] is 6.79%.

On to `C[C@H](O)[C@@H]1C(=O)N2C(C(=O)O)=C(S[C@@H]3CN[C@H](CNS(N)(=O)=O)C3)[C@@H](C)[C@@H]12`, for which the Potency result in assay [1], in assay [2], in assay [3], in assay [4], in assay [5] and in assay [6] was “inactive” in each case. Also, the Potency result in [7], in assay [8], in assay [9] and in assay [11] was “inactive” each time. In addition, the activity (max response) in assay [10] is 8.99%.

For `C[C@H]1Oc2cc(cnc2N)-c2c(nn(C)c2C#N)CN(C)C(=O)c2ccc(F)cc21`, the Potency entry in assay [1], in [2], in assay [3], in assay [4], in assay [5] and in assay [6] was “inactive” throughout. The Potency result in assay [7] and in assay [9] was “inactive” in each case. The activity (max response) in [10] is -27%. In addition, the Potency in assay [11] was 17800 nM (active).

Turning to `CC(C)(F)C[C@H](N[C@@H](c1ccc(-c2ccc(S(C)(=O)=O)cc2)cc1)C(F)(F)F)C(=O)NC1(C#N)CC1`, the Potency entry in assay [1], in [2], in [3], in [4], in assay [5] and in assay [6] was “inactive” throughout. Also, the Potency entry in assay [7], in assay [8], in assay [9] and in assay [11] was “inactive” each time. For the same molecule, the activity (max response) in assay [10] is -2.64%.

Regarding `O=C(O)[C@@H](c1ccc(OCc2ccc3ccccc3n2)cc1)C1CCCC1`, the Potency entry in assay [1], in assay [2], in assay [3], in assay [4], in assay [5] and in assay [6] was “inactive” each time. For the same molecule, the Potency entry in assay [7], in assay [8] and in assay [11] was “inactive” each time. The activity (max response) in assay [10] was -1.81%.

For the molecule `Cc1ccc2c(c1)c1c(n2CCc2ccc(C)nc2)CCN(C)C1`, the Potency result in assay [1], in assay [2], in assay [3], in [4], in assay [5] and in assay [7] was “inactive” throughout. Also, the Potency entry in assay [8] and in assay [9] was “inactive” in each case.

As to `NC(=O)c1cccc(N)c1`, the Potency entry in assay [1], in assay [2], in [3], in [4], in assay [5] and in assay [6] was “inactive” throughout. Further, the Potency result in assay [7] and in assay [11] was “inactive” throughout.

As for `NC(=O)c1ccc(I)c([N+](=O)[O-])c1`, the Potency result in assay [1], in [2], in assay [3], in assay [4], in assay [5] and in [6] was “inactive” each time. The Potency entry in assay [8], in assay [9] and in assay [11] was “inactive” each time. Besides, in [10], the activity (max response) is 11.3%.

Regarding `N#CC(=C(O)c1ccc(Cl)cc1Cl)c1nc2cc(Cl)ccc2c(=O)[nH]1`, the Potency result in assay [1], in [2], in assay [3], in [4], in assay [5] and in assay [6] was “inactive” throughout. Further, the Potency result in [8] is “inactive”.

With `Cc1cc(C=c2sc3nc4ccccc4n3c2=O)c(C)n1-c1ccccc1`, the Potency result in [1], in assay [2], in assay [3], in assay [4], in assay [5] and in assay [7] was “inactive” throughout. Also, the Potency entry in assay [8] and in assay [9] was “inactive” in each case.

On to `C=C1C[C@@]2(O)O[C@@]3(C[C@H]2C(C)C)[C@H](C)CC[C@H]13`, for which the Potency result in [1], in assay [2], in assay [3], in assay [4], in assay [5] and in assay [6] was “inactive” in each case. Also, the Potency result in assay [9] is “inactive”.

Regarding `C=C1c2cccc(O)c2C(O)=C2C(=O)[C@@]3(O)C(O)=C(C(N)=O)C(=O)[C@@H](N(C)C)[C@@H]3[C@@H](O)[C@H]12`, the Potency result in assay [1], in assay [2], in assay [3], in [4], in assay [5] and in [7] was “inactive” throughout. Besides, the Potency result in assay [8], in [9] and in assay [11] was “inactive” each time. In addition, the activity (max response) in assay [10] is -8.37%.

For the molecule `C[C@H]1C[C@H]2[C@@H]3CCC4=CC(=O)C=C[C@]4(C)[C@@H]3C(=O)C[C@]2(C)[C@@]1(O)C(=O)CO`, the Potency entry in assay [1], in assay [2], in [3], in [4], in [5] and in [6] was “inactive” throughout. For the same molecule, the Potency is 20900 nM (active) in assay [8] and 23500 nM (active) in [9].

With `CCC(C)(C)c1ccc(CC(C)CN2C[C@@H](C)O[C@@H](C)C2)cc1` (stereo not given in full), the Potency entry in assay [1], in [2], in [3], in [4], in assay [5] and in assay [6] was “inactive” throughout. Also, the Potency entry in assay [8] and in assay [9] was “inactive” throughout. Also, the Potency in [11] is 18400 nM (active).

Regarding `CCOc1cc2ncc(C#N)c(Nc3ccc(OCc4ccccn4)c(Cl)c3)c2cc1NC(=O)C=CCN(C)C`, the Potency in [1] was 526 nM (active); in assay [2], 935 nM (active); in assay [3], 332 nM (active); in [4], 590 nM (active); in assay [5] it was 1050 nM (active); in assay [7], 332 nM (active). For the same molecule, the figures for the Potency in [8] and in [9] were 148 nM (active) and 296 nM (active), respectively.

In the case of `Fc1ccc(C(c2ccc(F)cc2)N2CCN(CC=Cc3ccccc3)CC2)cc1`, the Potency entry in assay [1], in assay [2], in assay [3], in assay [4], in assay [5] and in assay [7] was “inactive” throughout. The Potency entry in assay [8] was “inactive”.

As for `CCOC(=O)[C@H](CCc1ccccc1)N[C@@H](C)C(=O)N1CCCC1C(=O)O` (stereo not given in full), the Potency result in [1], in [2], in [3], in assay [4], in assay [5] and in assay [7] was “inactive” throughout. The Potency result in assay [9] is “inactive”.

As to `CC(C)(O)Cn1c(NC(=O)c2ccc(-c3cn[nH]c3)s2)nc2cc(CN3CCOCC3)ccc21`, the Potency in assay [1] was 4180 nM (active); in [2] it was 4180 nM (active); in assay [3], 2960 nM (active); in [4] it was 2350 nM (active); in [5] it was 2350 nM (active); in [7], 105 nM (active). For the same molecule, the Potency in assay [8] is 66.2 nM (active); in [9], 93.5 nM (active).

For `C[C@]12CC[C@@H]3c4ccc(O)cc4CC[C@H]3[C@H]1[C@@H](O)[C@@H](O)[C@H]2O`, the Potency result in assay [1], in assay [2], in [3], in [4], in assay [5] and in assay [6] was “inactive” each time. Also, the Potency entry in [11] was “inactive”.
